Common to all, as to assay: DAPPL (digital affinity profiling via proximity ligation, sequencing); 10 mM Tris-HCl pH 7.5, 50 mM NaCl, 1 mM DTT, 4% glycerol, room temperature, 30 min; GST-TFs on glutathione beads, 16-mer random dsDNA library, 0.1% formaldehyde crosslink after washing; high values mean tight binding
Details in all cases: protein: recombinant; tags: N-terminal GST; dsDNA, one strand shown

For test [1], the target named is SPI1 (Homo sapiens, UniProt P17947 1-270). The procedure, abridged:
(§1)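 Each value of binding signal is a hexamer's read frequency for a factor divided by the same hexamer's frequency in the tag-only sample. Barcoded, bead-captured GST fusions of human transcription factors made in yeast were pooled with that sample and incubated with 200 nmole of a random double-stranded 16-mer DNA library in Tris/NaCl/DTT/glycerol buffer at room temperature for 30 min. Washing, 0.1% formaldehyde crosslinking, proximity ligation, PCR and Illumina NextSeq500 sequencing followed.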

Test [2] addresses ETV5 (Homo sapiens, UniProt P41161 1-510). The procedure, abridged:
as §1

The target in test [3] is T1, SPIC (Homo sapiens, UniProt Q8N5J4 1-248).
T1 sequence: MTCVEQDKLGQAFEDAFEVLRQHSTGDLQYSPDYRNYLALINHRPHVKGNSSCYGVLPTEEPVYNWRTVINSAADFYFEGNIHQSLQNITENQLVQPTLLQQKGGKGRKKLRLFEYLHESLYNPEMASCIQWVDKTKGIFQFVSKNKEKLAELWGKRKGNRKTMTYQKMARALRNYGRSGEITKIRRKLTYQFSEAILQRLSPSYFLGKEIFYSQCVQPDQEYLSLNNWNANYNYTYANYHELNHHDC
The gist of the method:
as §1

For test [4], the target named is T2, ELK4 (Homo sapiens, UniProt P28324-2 1-405).
T2 sequence: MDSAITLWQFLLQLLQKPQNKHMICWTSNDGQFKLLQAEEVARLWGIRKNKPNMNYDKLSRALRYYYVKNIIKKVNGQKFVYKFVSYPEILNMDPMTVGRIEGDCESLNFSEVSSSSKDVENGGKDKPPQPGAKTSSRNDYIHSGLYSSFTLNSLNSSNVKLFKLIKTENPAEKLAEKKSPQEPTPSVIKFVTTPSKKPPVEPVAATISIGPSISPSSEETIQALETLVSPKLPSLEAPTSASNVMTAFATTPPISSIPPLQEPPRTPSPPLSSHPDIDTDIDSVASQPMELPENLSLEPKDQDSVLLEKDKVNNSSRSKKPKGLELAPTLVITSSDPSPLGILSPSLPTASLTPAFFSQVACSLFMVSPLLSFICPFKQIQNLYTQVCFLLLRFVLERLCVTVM
The procedure, abridged:
as §1

Test [5] has as its target T3, ELF3 (Homo sapiens, UniProt P78545 1-371).
T3 sequence: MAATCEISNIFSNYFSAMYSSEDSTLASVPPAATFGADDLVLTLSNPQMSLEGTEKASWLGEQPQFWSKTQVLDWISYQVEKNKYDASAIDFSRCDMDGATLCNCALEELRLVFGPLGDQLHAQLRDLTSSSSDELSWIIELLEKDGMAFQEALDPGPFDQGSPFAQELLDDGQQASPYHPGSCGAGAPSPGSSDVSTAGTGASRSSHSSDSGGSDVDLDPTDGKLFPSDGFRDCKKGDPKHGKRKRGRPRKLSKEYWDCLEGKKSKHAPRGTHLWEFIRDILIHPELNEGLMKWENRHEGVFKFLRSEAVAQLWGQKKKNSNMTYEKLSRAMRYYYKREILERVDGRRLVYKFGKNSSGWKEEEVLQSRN
The gist of the method:
as §1

For test [6], the target named is T4, ETV7 (Homo sapiens, UniProt Q9Y603 1-341).
T4 sequence: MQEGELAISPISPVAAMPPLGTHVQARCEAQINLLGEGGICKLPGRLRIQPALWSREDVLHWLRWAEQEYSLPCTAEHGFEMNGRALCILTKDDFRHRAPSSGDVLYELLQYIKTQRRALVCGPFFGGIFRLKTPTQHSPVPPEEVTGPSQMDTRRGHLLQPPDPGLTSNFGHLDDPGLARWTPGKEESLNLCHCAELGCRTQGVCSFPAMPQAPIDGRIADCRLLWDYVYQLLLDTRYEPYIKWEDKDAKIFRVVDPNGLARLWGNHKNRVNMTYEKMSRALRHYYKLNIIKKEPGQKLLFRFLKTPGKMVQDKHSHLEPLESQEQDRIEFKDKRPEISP
The gist of the method: as §1

Test [7] has as its target T5, ETV3 (Homo sapiens, UniProt P41162-2 1-143).
T5 sequence: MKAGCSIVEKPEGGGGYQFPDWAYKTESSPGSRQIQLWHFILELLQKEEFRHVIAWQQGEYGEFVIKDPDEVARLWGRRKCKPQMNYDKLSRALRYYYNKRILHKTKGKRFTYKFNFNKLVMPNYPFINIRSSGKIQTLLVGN
The procedure, abridged: as §1

The target of test [8] is ETV6 (Homo sapiens, UniProt P41212 1-452). The procedure, abridged:
as §1

Test [9] deals with T6, ELK1 (Homo sapiens, UniProt P19419 1-428).
T6 sequence: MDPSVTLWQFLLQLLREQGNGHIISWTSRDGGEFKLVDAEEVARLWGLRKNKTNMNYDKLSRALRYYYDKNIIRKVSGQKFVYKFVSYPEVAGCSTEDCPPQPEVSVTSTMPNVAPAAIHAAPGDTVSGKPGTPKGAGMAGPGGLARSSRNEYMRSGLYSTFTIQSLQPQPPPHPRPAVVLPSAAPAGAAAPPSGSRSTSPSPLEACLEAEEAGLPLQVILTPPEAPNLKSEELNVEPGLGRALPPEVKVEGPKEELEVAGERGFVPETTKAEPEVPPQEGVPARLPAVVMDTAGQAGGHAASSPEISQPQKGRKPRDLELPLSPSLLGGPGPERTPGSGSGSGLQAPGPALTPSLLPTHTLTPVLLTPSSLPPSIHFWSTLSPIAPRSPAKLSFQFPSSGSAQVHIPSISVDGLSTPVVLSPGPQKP
The gist of the method:
as §1

Test [10] has as its target T7, GABPA (Homo sapiens, UniProt Q06546 1-454).
T7 sequence: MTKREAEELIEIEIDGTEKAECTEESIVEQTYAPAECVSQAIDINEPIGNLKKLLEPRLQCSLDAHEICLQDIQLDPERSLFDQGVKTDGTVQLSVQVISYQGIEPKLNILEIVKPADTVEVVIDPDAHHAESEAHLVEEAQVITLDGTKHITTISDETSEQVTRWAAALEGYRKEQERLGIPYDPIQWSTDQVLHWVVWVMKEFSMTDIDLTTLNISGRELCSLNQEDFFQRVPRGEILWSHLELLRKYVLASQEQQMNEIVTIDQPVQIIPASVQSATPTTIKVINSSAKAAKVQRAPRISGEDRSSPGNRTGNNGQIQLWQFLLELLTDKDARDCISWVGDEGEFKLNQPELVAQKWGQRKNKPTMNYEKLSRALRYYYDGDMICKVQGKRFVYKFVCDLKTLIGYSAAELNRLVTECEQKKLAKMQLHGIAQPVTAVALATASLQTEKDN
The procedure, abridged:
as §1

Test [11] addresses T8, ERG (Homo sapiens, UniProt P11308 1-479).
T8 sequence: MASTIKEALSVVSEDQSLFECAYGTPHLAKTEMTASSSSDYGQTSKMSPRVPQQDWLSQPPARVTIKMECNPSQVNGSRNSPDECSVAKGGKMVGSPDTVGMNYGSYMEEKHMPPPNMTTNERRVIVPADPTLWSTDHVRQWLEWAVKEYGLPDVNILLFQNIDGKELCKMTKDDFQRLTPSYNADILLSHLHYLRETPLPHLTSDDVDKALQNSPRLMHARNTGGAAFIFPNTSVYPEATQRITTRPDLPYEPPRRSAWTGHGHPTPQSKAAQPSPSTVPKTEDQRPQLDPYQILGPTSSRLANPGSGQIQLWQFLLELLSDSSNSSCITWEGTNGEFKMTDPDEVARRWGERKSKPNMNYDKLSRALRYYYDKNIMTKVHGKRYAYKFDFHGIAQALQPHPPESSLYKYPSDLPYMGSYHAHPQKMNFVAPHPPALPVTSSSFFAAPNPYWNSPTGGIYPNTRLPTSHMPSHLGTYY
The procedure, abridged: as §1

Test [12] addresses ELF1 (Homo sapiens, UniProt P32519 1-619). The procedure, abridged: as §1
In test [13] the target is T9, EHF (Homo sapiens, UniProt Q9NZC4 1-300).
T9 sequence: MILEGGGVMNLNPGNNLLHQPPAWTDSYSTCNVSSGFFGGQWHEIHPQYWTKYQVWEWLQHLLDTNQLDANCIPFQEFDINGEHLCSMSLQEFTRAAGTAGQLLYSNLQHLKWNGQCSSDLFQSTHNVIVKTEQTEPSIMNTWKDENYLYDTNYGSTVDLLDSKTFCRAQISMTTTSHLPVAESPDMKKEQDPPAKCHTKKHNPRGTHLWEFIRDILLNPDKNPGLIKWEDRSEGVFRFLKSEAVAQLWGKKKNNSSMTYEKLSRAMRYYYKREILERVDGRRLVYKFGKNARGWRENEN
The gist of the method: as §1

Test [14] concerns the target SPIB (Homo sapiens, UniProt Q01892 1-262). The procedure, abridged:
as §1

The target in test [15] is ELF4 (Homo sapiens, UniProt Q99607 1-663). The procedure, abridged:
as §1

The target in test [16] is ETV1 (Homo sapiens, UniProt P50549 1-477). The gist of the method: as §1
Sequence of ETV1 (P50549 whole entry): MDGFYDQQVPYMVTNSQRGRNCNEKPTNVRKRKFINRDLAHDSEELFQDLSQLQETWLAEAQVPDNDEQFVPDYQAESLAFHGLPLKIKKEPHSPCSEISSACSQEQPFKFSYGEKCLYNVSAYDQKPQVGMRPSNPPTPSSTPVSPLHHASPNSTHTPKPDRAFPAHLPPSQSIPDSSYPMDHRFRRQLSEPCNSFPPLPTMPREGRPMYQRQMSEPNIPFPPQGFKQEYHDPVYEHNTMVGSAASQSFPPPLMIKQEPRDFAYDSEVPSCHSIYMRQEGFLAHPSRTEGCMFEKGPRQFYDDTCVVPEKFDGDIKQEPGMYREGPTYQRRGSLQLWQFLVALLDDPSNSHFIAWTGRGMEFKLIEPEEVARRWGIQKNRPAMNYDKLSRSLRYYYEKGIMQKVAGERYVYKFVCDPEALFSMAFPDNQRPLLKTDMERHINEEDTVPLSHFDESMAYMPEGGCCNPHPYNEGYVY
For test [17], the target named is T10, ERF (Homo sapiens, UniProt P50548 1-548).
T10 sequence: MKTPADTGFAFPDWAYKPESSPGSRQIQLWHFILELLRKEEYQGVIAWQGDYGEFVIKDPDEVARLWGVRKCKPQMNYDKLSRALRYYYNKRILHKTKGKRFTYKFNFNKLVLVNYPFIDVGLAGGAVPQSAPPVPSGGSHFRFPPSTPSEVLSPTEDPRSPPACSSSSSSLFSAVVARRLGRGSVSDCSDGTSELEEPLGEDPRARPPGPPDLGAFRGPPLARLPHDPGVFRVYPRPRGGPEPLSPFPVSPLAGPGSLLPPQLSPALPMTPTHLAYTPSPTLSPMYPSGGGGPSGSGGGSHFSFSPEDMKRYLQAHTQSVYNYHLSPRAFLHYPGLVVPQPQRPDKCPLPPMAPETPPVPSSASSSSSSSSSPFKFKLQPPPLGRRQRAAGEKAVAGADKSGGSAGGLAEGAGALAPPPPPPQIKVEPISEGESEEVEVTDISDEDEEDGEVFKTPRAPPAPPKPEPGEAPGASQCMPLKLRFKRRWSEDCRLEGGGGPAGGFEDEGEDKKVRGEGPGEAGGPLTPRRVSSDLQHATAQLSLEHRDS
The procedure, abridged: as §1

The target of test [18] is T11, ETV3L (Homo sapiens, UniProt Q6ZN32 1-361).
T11 sequence: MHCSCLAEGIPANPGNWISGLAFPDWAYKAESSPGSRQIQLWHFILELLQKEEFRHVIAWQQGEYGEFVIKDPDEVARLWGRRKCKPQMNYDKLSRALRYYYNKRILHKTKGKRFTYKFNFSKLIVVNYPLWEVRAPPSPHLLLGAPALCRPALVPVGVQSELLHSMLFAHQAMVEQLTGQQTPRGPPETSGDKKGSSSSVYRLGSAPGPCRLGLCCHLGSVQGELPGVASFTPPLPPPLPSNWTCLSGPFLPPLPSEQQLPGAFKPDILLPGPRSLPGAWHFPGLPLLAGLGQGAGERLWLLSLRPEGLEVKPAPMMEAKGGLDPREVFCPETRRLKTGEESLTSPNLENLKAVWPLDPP
The gist of the method:
as §1

For test [19], the target named is T12, ETS2 (Homo sapiens, UniProt P15036 1-469).
T12 sequence: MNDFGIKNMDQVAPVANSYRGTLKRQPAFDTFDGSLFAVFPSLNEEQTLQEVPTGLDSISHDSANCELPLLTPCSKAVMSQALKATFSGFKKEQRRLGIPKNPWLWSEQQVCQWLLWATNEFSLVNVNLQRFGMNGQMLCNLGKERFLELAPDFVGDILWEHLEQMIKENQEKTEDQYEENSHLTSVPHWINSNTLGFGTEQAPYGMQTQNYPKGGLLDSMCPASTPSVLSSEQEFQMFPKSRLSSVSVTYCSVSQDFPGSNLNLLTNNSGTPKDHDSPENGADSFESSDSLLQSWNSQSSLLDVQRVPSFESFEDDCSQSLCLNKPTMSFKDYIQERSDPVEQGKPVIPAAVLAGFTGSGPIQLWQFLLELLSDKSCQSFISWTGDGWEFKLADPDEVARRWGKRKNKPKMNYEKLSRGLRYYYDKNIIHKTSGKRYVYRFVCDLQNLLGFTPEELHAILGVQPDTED
The gist of the method:
as §1

Sequence of ETV6 (P41212 whole entry): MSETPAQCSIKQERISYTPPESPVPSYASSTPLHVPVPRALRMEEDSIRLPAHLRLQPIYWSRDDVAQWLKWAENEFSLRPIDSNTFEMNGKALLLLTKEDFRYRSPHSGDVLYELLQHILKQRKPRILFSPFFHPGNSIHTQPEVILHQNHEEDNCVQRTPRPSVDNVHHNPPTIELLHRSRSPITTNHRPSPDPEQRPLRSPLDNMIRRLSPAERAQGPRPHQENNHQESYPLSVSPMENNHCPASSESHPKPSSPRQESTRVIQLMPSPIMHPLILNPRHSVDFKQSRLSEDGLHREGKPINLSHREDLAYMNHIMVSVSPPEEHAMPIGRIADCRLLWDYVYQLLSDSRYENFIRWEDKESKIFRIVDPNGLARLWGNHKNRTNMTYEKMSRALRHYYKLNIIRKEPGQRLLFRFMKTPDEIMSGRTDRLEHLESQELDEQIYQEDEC
Sequence of ELF1 (P32519 whole entry): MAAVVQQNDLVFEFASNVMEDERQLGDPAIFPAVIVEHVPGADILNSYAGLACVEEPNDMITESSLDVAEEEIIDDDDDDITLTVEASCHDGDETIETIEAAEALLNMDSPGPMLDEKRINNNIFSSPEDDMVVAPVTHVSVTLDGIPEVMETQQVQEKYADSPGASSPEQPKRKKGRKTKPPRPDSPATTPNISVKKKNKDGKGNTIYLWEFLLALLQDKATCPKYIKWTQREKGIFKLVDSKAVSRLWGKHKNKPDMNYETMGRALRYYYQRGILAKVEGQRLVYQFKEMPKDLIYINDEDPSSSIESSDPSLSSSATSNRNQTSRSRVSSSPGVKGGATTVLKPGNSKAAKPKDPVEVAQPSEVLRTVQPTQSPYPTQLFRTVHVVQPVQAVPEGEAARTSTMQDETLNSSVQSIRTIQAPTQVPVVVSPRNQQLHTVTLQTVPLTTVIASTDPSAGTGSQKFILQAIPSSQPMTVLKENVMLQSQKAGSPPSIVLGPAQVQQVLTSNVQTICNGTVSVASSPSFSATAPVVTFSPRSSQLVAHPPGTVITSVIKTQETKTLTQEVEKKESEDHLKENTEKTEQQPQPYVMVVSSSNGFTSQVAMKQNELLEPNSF
Sequence of ELF4 (Q99607 whole entry): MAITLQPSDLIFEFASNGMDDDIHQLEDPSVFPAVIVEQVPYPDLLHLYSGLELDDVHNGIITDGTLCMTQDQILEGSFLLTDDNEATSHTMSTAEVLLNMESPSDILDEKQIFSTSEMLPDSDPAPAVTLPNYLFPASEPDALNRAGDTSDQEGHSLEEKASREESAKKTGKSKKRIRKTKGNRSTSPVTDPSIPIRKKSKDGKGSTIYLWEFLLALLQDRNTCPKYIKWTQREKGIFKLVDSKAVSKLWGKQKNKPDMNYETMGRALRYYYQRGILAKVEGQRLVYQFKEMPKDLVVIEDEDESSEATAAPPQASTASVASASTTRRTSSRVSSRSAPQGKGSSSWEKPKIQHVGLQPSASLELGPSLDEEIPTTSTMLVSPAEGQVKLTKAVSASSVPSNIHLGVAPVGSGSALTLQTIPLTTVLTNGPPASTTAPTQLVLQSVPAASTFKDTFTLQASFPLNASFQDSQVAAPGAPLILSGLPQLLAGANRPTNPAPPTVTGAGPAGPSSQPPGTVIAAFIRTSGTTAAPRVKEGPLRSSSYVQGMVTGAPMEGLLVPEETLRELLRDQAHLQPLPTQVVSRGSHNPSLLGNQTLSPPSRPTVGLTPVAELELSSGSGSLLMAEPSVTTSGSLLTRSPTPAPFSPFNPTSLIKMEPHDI
Sequence of ETV5 (P41161 whole entry): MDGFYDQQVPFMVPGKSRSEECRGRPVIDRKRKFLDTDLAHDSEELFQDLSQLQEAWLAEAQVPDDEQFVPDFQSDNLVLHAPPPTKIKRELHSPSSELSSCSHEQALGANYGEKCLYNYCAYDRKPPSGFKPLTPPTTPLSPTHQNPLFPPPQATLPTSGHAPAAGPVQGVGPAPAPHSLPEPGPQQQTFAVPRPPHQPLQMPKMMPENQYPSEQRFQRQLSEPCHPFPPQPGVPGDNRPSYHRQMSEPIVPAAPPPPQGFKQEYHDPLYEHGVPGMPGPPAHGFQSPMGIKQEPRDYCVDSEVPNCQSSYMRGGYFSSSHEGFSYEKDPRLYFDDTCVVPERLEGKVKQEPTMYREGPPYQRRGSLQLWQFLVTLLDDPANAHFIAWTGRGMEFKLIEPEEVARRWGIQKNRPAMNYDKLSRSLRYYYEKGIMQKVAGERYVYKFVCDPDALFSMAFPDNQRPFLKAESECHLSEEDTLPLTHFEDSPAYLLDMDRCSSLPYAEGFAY
Sequence of SPIB (Q01892 whole entry): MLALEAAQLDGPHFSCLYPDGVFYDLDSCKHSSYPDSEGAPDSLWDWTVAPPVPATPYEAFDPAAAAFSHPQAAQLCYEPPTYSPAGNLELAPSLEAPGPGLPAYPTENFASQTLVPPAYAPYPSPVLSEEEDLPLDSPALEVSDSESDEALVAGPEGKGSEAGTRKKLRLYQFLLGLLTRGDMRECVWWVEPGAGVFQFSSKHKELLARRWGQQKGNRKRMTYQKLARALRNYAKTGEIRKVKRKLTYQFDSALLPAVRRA

For the sequence AAACAG, the binding signal in test [1] is 1.13 fold enrichment (6-mer frequency, TF over GST control); in test [2], 1.07 fold enrichment (6-mer frequency, TF over GST control); in test [3], 1.12 fold enrichment (6-mer frequency, TF over GST control); in test [4] it was 1.04 fold enrichment (6-mer frequency, TF over GST control); in test [5], 1.01 fold enrichment (6-mer frequency, TF over GST control); in test [6], 1.04 fold enrichment (6-mer frequency, TF over GST control). In addition, the binding signal in [7] is 1.01 fold enrichment (6-mer frequency, TF over GST control); in test [8], 1.03 fold enrichment (6-mer frequency, TF over GST control).

On to GTTCGC, for which the binding signal was 1.08 fold enrichment (6-mer frequency, TF over GST control) in test [9]; 1.03 fold enrichment (6-mer frequency, TF over GST control) in test [10]; 1.04 fold enrichment (6-mer frequency, TF over GST control) in test [11]; 1.02 fold enrichment (6-mer frequency, TF over GST control) in test [12]; 1.05 fold enrichment (6-mer frequency, TF over GST control) in test [13]; 1.04 fold enrichment (6-mer frequency, TF over GST control) in test [1]. Besides, the binding signal in [14] is 1.11 fold enrichment (6-mer frequency, TF over GST control); in test [3], 1.17 fold enrichment (6-mer frequency, TF over GST control); in [15] it was 1.1 fold enrichment (6-mer frequency, TF over GST control); in test [4], 1.16 fold enrichment (6-mer frequency, TF over GST control); in test [16] it was 1.14 fold enrichment (6-mer frequency, TF over GST control); in [17], 1.18 fold enrichment (6-mer frequency, TF over GST control). In addition, the binding signal in [18] was 1.07 fold enrichment (6-mer frequency, TF over GST control); in test [19], 1 fold enrichment (6-mer frequency, TF over GST control); in test [6], 1.02 fold enrichment (6-mer frequency, TF over GST control); in [8], 1.07 fold enrichment (6-mer frequency, TF over GST control).

Values taken from article PMC7862700, “An all-to-all approach to the identification of sequence-specific readers for epigenetic DNA modifications on cytosine”.
